PubChem BioAssay (Tox21)
Inconclusive results are not listed. Where a call stands in place of a potency, no number is given. Calls of active or inactive are those of the source. Calls follow the shape of the full dose curve.

molecular target: 5-hydroxytryptamine receptor 2A (Homo sapiens) (UniProt P28223); assay: 5-hydroxytryptamine receptor 2A (HTR2A) small molecule agonists, cell-based qHTS assay (AID 1963587); details: HTR2A-CHO cells, calcium flux fluorescence, agonist mode; series mostly up to 76.8 µM; also: nearly all actives have a fitted effect of over 30% in size
Sequence (P28223 whole entry, looked up): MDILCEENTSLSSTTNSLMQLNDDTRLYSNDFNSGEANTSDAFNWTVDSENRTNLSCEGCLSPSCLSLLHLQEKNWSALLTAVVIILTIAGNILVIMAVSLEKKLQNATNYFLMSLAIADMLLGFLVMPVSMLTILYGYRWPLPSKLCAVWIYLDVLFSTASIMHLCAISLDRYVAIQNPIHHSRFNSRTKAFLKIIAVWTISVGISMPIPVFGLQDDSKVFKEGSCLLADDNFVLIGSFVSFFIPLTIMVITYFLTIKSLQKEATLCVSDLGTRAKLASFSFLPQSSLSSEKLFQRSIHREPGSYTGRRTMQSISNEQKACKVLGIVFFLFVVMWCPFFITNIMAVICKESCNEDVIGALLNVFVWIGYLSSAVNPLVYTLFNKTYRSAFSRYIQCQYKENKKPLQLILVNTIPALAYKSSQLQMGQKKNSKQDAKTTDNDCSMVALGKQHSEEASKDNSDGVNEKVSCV
Source text: National Center for Advancing Translational Sciences [NCATS]
Division of Preclinical Innovation [DPI]
U.S. Environmental Protection Agency [EPA]
National Institutes of Environmental Health Sciences [NIEHS]
National Toxicology Program [NTP]
U.S. Food and Drug Administration [FDA]
The HTR2A receptor is a subtype of the 5-HT2 receptor that belongs to the serotonin receptor family and is a G protein-coupled receptor (GPCR). The HTR2A-CHO cell line stably expressing human 5-hydroxytryptamine receptor 2A (HTR2A) can be used for screening agonists of interactions between 5-HT2 and its ligands. The HTR2A-CHO calcium flux assay is a homogeneous fluorescence-based assay for detecting the intracellular calcium level using FDSS kinetic plate reader system.
HTR2A-CHO cells were dispensed at 2000 cells/3uL/well in 1536-well black-clear bottom plates using a Multidrop Dispenser. After the assay plates were incubated at a 37 C/5% CO2 incubator for 18 h, 3 uL of Dye Loading Buffer was transferred to the assay plate by a Flying Reagent Dispenser. The assay plates were incubated at 37 C for 1h. For agonist mode, 23 nL of compounds dissolved in DMSO, positive controls or DMSO only was transferred to the assay plate by a pin tool. The fluorescence intensity in the plates was measured using FDSS 7000EX kinetic plate reader for 2 min at 1 sec intervals.

| SMILES | Potency |
| --- | --- |
| CCC/C=C/CO | inactive |
| C=CC(=O)NCOCCCC | inactive |
| O=C(O)c1ccc(OCCN2CCCCC2)cc1 | inactive |
| CC1=NN(c2ccc(S(=O)(=O)O)cc2)C(=O)C1 | inactive |
| C=C(C)C(=O)OCCC(F)(F)C(F)(F)C(F)(F)C(F)(F)C(F)(F)C(F)(F)F | inactive |
| CCCc1ccc(O)cc1 | inactive |
| CN1C(CCl)Nc2cc(Cl)c(S(N)(=O)=O)cc2S1(=O)=O (stereo not given) | inactive |
| O=C(O)CNC(=O)c1ccc(CO)o1 | inactive |
| O=C1CC2CC1C1CCCC21 (stereo not given) | inactive |
| CC(C)CCCC(C)CCCC(C)CCCCC(C)CCCC(C)CCCC(C)C (stereo not given) | inactive |
| ClC/C=C\CCl | inactive |
| CCOC(=O)c1c(C)n(C)c2ccc(O)cc12 | inactive |
| O=C(c1ccc(O)cc1O)c1ccc(O)cc1O | inactive |
| CC(C)N=C(N)/N=C(\N)Nc1ccc(Cl)cc1 | inactive |
| CC(C)(CO)[C@@H](O)C(=O)NCCC(=O)O | inactive |
| CN(C)c1cccc(O)c1 | inactive |
| O=C(O)/C=C/c1cnc[nH]1 | inactive |
| CN1CCc2cccc3c2[C@H]1Cc1ccc(O)c(O)c1-3 | inactive |
| NC(=O)Cc1cccc2ccccc12 | inactive |
| CC(=O)O[C@@H]1CC2C3CCc4cc(OC(=O)c5ccccc5)ccc4C3CCC2(C)[C@H]1OC(C)=O (stereo not given in full) | inactive |

| SMILES | Potency |
| --- | --- |
| O=C1c2ccccc2CCc2ccccc21 | inactive |
| Cc1ccccc1C(=O)N1CC/C(=N\OS(=O)(=O)O)c2ccc(Cl)cc21 | inactive |
| Clc1cc(Cl)c(Cl)c(Cl)c1Cl | inactive |
| O=C(O)c1ccccc1OP(=O)(O)O | inactive |
| CCCCCCCCCCCCCCCCCCOCC(O)CO (stereo not given) | inactive |
| COC(=O)c1ccc([N+](=O)[O-])cc1 | inactive |
| CCCCOCCOCCOCCO | inactive |
| CCCN1C=CN(C)C1 | inactive |
| CC(=O)C(C)O (stereo not given) | inactive |
| ClCCCl | inactive |
| CCCCCCCCc1ccc(Nc2ccc(CCCCCCCC)cc2)cc1 | inactive |
| CC(=O)c1ccc(O)c(C(N)=O)c1 | inactive |
| O=C(O)c1ccc(O)cc1O | inactive |
| CC(C)=CCC/C(C)=C/C#N | inactive |
| CCOC(=O)c1cccc(N)c1 | inactive |
| OCc1c2ccccc2cc2ccccc12 | inactive |
| O=C(O)c1ccccc1C(c1ccc(O)cc1)c1ccc(O)cc1 | inactive |
| CC(=O)S[C@H](C(=O)N[C@H]1Cc2ccccc2[C@H]2CCC[C@@H](C(=O)O)N2C1=O)C(C)C | inactive |
| O=C(O)[C@H](O)[C@@H](O)[C@H](O[C@@H]1O[C@H](CO)[C@H](O)[C@H](O)[C@H]1O)[C@H](O)CO | inactive |
| O=c1cc(CO)occ1O | inactive |
